High-throughput results: PubChem, National Center for Advancing Translational Sciences (NCATS)
This is a sample that favours compounds with a hit; in the whole collection about 14% have one here.
LmPK inhibitor – inhibitors of Leishmania mexicana pyruvate kinase | Q27686 | purified LmPK, Kinase-Glo ATP luminescence, 1 h | Potency, µM (highest dose often 57.5 µM), actives largely listed as inhibitors | 0.37% of 290,000 active | AID 1721
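qHTS format; LmPK 0.1 nM; substrates PEP 0.5 mM and ADP 0.1 mM. One-hour room-temperature incubation, then coupled luciferase luminescence; 0.5 nM enzyme wells mark activation.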
NS1 inh – inhibitors of influenza NS1 protein function | Potency, µM (highest dose often 46.1 µM) | 0.4% of 270,000 active | AID 2326; calls by dose curve; also: actives are rising curves; nearly all actives have a fitted effect of over 50% in size
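In this qHTS, NS1 from influenza A is expressed in budding yeast, where it slows growth. Cells are switched from glucose to 2% galactose medium (pH 6.0, -URA), treated with compound, and growth recovery is read at OD600.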
Cycloheximide cs – counter-screen for Shiga toxin inhibitors: cycloheximide protein synthesis inhibition | cell reporter, cycloheximide protein synthesis inhibition counterscreen | 12% of 300,000 active | max response, %; in the data active = max response mostly above about 13%, no sharp cut-off; inactive = mostly below about 14%; also: read at 38.3 µM for the half of the compounds with a filed dose
Shiga toxin inh – Shiga toxin inhibition | AID 2315 | 9.2% of 290,000 active | Vero cells, Shiga toxin protein synthesis inhibition reporter | inhibition, % at 38.7 µM; in the data active = inhibition mostly above about 28%, no sharp cut-off; inactive = mostly below about 43%
FBPA Giardia inh – blocks Giardia fructose-bisphosphate aldolase activity; A8B2U2; purified Giardia FBPA; Potency, µM (doses to about 59.6 µM), actives largely listed as inhibitors; 0.71% of 290,000 active; also: nearly all actives have a fitted effect of over 55% in size
Target sequence (A8B2U2 whole entry, looked up): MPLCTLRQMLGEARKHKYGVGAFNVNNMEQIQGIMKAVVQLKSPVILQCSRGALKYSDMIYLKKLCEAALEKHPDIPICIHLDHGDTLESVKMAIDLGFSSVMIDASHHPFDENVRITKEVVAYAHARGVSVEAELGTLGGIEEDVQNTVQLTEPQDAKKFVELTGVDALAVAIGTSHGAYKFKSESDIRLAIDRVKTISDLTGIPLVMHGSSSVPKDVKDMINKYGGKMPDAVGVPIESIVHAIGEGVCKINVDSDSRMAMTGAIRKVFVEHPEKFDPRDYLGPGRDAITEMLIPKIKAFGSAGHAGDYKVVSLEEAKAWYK
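Giardia FBPA (40 nM reagent) was preincubated 10 min at RT with compound (up to 57.5 uM final), then substrate plus GAPDH/TPI/NAD/arsenate coupling system with diaphorase/resazurin was added; resorufin fluorescence (525/598 nm) was read after 20 min.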
Each line names hits and unclear results; the compound was inactive in the other large screens. Unless noted, calls follow the shape of the dose curve; as a rule, active = well fitted curve in the direction sought with a large enough effect; inconclusive = small, poorly fitted or top-dose-only effect, or another doubt; inactive = no such curve, though single readings can be large; an effect the other way counts as inactive or inconclusive.

O=C1CCC=C1C(O)c1ccccc1 (centres undefined)	none (no result: LmPK inhibitor, NS1 inh, Cycloheximide cs, Shiga toxin inh)
COc1cc(NC(=O)C(C)C)ccc1NC(=O)c1ccco1	Cycloheximide cs 58
N#C/C(=C(/O)c1ccco1)c1nc2ccccc2s1	LmPK inhibitor inconclusive, Cycloheximide cs 38.5, Shiga toxin inh 66.2
COc1ccc(/C=C/c2nc3ccccc3n2Cc2ccccc2OC)cc1	Cycloheximide cs 69.4, Shiga toxin inh 105.9
Cc1cccc(N2CCN(C(=O)c3cccc(N4CCCC4=O)c3)C(C)C2)c1 (centres undefined)	none (no result: FBPA Giardia inh)
CC1(C)[C@H]2CC[C@]1(C)[C@@H](OC(=O)C[N+]1(C)CCOCC1)C2	none
CC(Oc1ccc(Cl)cc1)C(=O)Nc1nccs1 (centres undefined)	Cycloheximide cs 17, Shiga toxin inh 56
CCOc1ccc(CCNC(=O)c2cc(C)nc3ccccc23)cc1OCC	none (no result: FBPA Giardia inh)
Cc1cccc(-n2cc(CN3CCCN(C=O)CC3)c(-c3cccc(F)c3)n2)c1	Cycloheximide cs 23.9, Shiga toxin inh 52.3
Cc1ccc(C(=O)N/N=C\c2sccc2C)cn1	Cycloheximide cs 34, Shiga toxin inh 73
CCCCCCCCc1nnc(N)s1	Cycloheximide cs 11.9
CSCC[C@@H]1NC(=O)C/C=C\[C@@H](C)COC(=O)[C@@H](CCSC)NC(=O)C/C=C\[C@@H](C)COC1=O	none (no result: LmPK inhibitor, NS1 inh, Cycloheximide cs, Shiga toxin inh)
O=c1c2ccccc2nc2ccc(N3CCOCC3)nn12	Cycloheximide cs 28, Shiga toxin inh 52
Nc1nc(-c2ccccc2)c(-c2ccccc2)c(-c2nc(N)nc(-c3ccccc3)c2-c2ccccc2)n1	none (no result: LmPK inhibitor, Cycloheximide cs, Shiga toxin inh, FBPA Giardia inh)
COC(=O)C1=C(CS(=O)(=O)c2ccccc2)NC(=O)NC1c1ccc(O)cc1 (centres undefined)	none
COc1ccc(NC(=O)c2cccnc2)c([N+](=O)[O-])c1	none (no result: NS1 inh)
COc1cc(O)c(CC=C(C)C)c(O)c1C(=O)CCc1ccc(O)cc1	Shiga toxin inh 26
CCn1c(SCC(=O)Nc2ccc(C(C)=O)cc2)nc2nc3c(cc2c1=O)CCCC3	Cycloheximide cs 26.5, Shiga toxin inh 45.6
Cc1cc(Cl)ccc1NC(=O)c1ccc2c(c1)OCO2	Cycloheximide cs 26, Shiga toxin inh 77
Cc1ccc(-c2nc3cccnc3s2)cc1NS(=O)(=O)c1ccc2c(c1)OCCO2	Cycloheximide cs 40, Shiga toxin inh 19
O=C(Nc1cccc(-c2cnc3ccccc3n2)c1)c1ccco1	Cycloheximide cs 55.3, Shiga toxin inh 100.2
CC(C)=CCC/C(C)=C/CO/N=C1/[C@H]2O[C@@H]2[C@@H](O)[C@H]2[C@H]1CCn1c(=O)n(C)c(=O)n12	none (no result: LmPK inhibitor, NS1 inh, Cycloheximide cs, Shiga toxin inh)
O=C(/C=C/c1c(F)cccc1Cl)NCc1ccc2c(c1)OCO2	none
Nc1cc(Cl)nc(N/N=C/c2c(O)ccc3ccccc23)n1	Cycloheximide cs 26.3, Shiga toxin inh 116.4
N#Cc1cccc(NC(=O)COC(=O)c2ccccc2Sc2ccccc2C#N)c1	none
BrCCOCCOc1ccc2ccccc2c1	Cycloheximide cs 65
COC(=O)c1cccc(Cn2nnc3ccccc3c2=O)c1	none
COc1ccc(CNC(=O)Cn2ccc3cc(S(=O)(=O)N4CCCC4)ccc32)cc1OC	none
CCc1ccccc1-n1c(SCC(=O)Nc2ccc3c(c2)OCCO3)nc2[nH]ncc2c1=O	Cycloheximide cs 53, Shiga toxin inh 112
CCc1nnc(NC(=O)c2ccc(COc3cccc(C)c3)o2)s1	none
COc1ccc(CN(C)C(=O)c2cc(-c3ccccc3)nc3ccc(C)cc23)c(OC)c1OC	Cycloheximide cs 17 (no result: FBPA Giardia inh)
OC1OC[C@H](O)[C@@H](O)[C@H]1O (some centres undefined)	none (no result: LmPK inhibitor, NS1 inh)
Cc1ccc(C(=O)NCCCNC(=O)c2ccccc2C)cn1	none
COc1ccc(OCc2cc(C(=O)N3CCCCCCC3)no2)c(Cl)c1	Cycloheximide cs 40.2, Shiga toxin inh 60.9 (no result: FBPA Giardia inh)
O=C1NC(N2CCOCC2)=N/C1=C/c1ccc2c(c1)OCO2	Cycloheximide cs 17 (no result: NS1 inh)
Cc1cc(NCCOCCO)n2ncc(-c3ccc(Cl)cc3)c2n1	Cycloheximide cs 23.1, Shiga toxin inh 74.1
C[C@H]1Cc2c(-c3ccccc3)nc3c(c2CO1)CN(C(=O)C1CCCCC1)CC3	none (no result: NS1 inh, Cycloheximide cs, Shiga toxin inh)
COc1ccc(C(=O)N2CCCC(CCC(=O)NCc3ccccc3F)C2)c(OC)n1 (centres undefined)	Cycloheximide cs 22.8
COc1ccccc1OCC(O)Cn1nc(C)cc1C (centres undefined)	Cycloheximide cs 54.3, Shiga toxin inh 103.7
Cc1ccsc1/C=N/NC(=O)CNC(=O)c1ccco1	none (no result: NS1 inh)
COc1cc(CNc2nc3c(C)cc(C)cc3s2)ccc1O	Cycloheximide cs 25, Shiga toxin inh 48
Cc1ccnc(Nc2nc(-c3ccc(F)cc3)cs2)c1	Cycloheximide cs 50, Shiga toxin inh 100
C/C(=N\NC(=O)CN1CCN(S(=O)(=O)c2ccc(C)cc2)CC1)c1ccc(O)cc1	none
CCOC(=O)N/N=C1/C[C@@H](O)[C@@H](O)[C@@H]2[C@@H]3C(=O)N(C4CCCCC4)C(=O)[C@H]3CC[C@H]12	none (no result: LmPK inhibitor, NS1 inh, Cycloheximide cs, Shiga toxin inh)
COC(=O)c1ccccc1N/C=C/C(=O)c1ccc(Br)cc1	Cycloheximide cs 43, Shiga toxin inh 27
CCN1CCN(Cc2ccc(OC)c(OCc3ccccc3)c2)CC1	none
Cc1ccc(NC(=O)CCN2CC(C)OC(C)C2)cc1C (centres undefined)	none
COc1ccccc1NC(=O)c1cc2ccccc2nc1C	none
O=C1/C(=C/c2ccccc2)[C@@H](NC2CCCCC2)c2ccccc21	none (no result: LmPK inhibitor, Cycloheximide cs, Shiga toxin inh, FBPA Giardia inh)
O=C(Nc1ccc2c(c1)OCO2)N1CCN(c2ccc(F)cc2)CC1	Cycloheximide cs 18.6
C/C(CC(=O)Nc1ccc2ccccc2c1)=N\NC(=O)c1cnccn1	Cycloheximide cs 29, Shiga toxin inh 52
CS(=O)(=O)Nc1cccc(-c2cnc3ccccc3n2)c1	Cycloheximide cs 36.9, Shiga toxin inh 84.6
COc1cc(C(=O)Nc2cccc(-c3nc4cc(C)ccc4o3)c2)cc(OC)c1OC	Cycloheximide cs 17, Shiga toxin inh 81
CCCOc1ccc(-c2nnc(-c3ccncc3)o2)cc1	Cycloheximide cs 21, Shiga toxin inh 84
COc1ccc(/C=C/C(=O)NCCCc2ccccc2)cc1	none
Cc1nc(NCCc2ccccc2)c2nnn(Cc3ccccc3)c2n1	none
CCCc1nn(C)c(C(=O)Nc2cccc(Cl)c2)c1Cl	Cycloheximide cs 50, Shiga toxin inh 66
O=C(Nc1ccc2c(c1)OCCO2)C1CCCN(S(=O)(=O)Cc2ccccc2)C1 (centres undefined)	Cycloheximide cs 56, Shiga toxin inh 72
Cc1ccsc1C1Nc2ccccc2C(=O)N1O (centres undefined)	Cycloheximide cs 20, Shiga toxin inh 47
COc1ccc(-c2csc(NCc3ccco3)n2)cc1C	NS1 inh inconclusive, Cycloheximide cs 23.8, Shiga toxin inh 114.1
COc1cccc(-c2nc3ccc(C(=O)NC(C)Cc4cccnc4)cc3o2)c1 (centres undefined)	Cycloheximide cs 29, Shiga toxin inh 28
CCOP(=O)(OCC)c1nc(-c2ccc(Cl)cc2Cl)oc1N1CCOCC1	none
Cc1cc(C)n(-c2ccc(C(=O)N3CCc4ccccc43)cc2)n1	Cycloheximide cs 17.7, Shiga toxin inh 62.9
CN(C)/C=C/c1oc2ccc(O)cc2c1[N+](=O)[O-]	Shiga toxin inh 146 (no result: NS1 inh)
